# According to PubChem BioAssay AID624296 (National Center for Advancing Translational Sciences (NCATS), 2012):
# Hit rate of the full screen: of about 350,000 compounds, about 9,900 (2.8%) were called active. A call without a number means that no potency is given here. Not shown: some 15% with an inconclusive outcome. The sample holds actives, similar compounds and a random draw of the others, so the mix is not that of the screen. The call rests on the fitted dose curve; in most records, active means well fitted activation curve with a large enough effect; inconclusive means small, poorly fitted or top-dose-only effect; inactive means no such curve, though single readings can be large or run the other way.
# Assay: A quantitative high throughput screen for small molecules that induce DNA re-replication in MCF 10a normal breast cells. Further: nearly all actives have a fitted effect of over 50% in size.
# Settings: MCF 10A DNA re-replication, Hoechst nuclear intensity, 48 h; series mostly up to 46.1 µM
# Text: H Molecular Libraries Probe Production Network [MLPCN]
# NIH Chemical Genomics Center [NCGC]
# Assay Provider: Melvin DePamphilis, NICHD, NIH
# Eukaryotic cells normally restrict genome duplication to once per cell division. When this process is aberrant, DNA re-replication occurs when cells reinitiate DNA replication before the first round of replication is complete. DNA re-replication induces the DNA damage response, arrests cell proliferation, and triggers apoptosis. The cell cycle components cyclin A, Cdt-1, Cdc6 and geminin are critical regulators of this process and their misregulation results in DNA re-replication in normal and cancer cells. To identify compounds that induce re-replication in normal cells, an image-based assay was used to measure DNA content of nuclei, as detected by the fluorescent DNA binding dye, Hoechst. Cell nuclei were imaged by a fluorescence scanning plate imager and compounds that induce DNA re-replication were identified by the increase of nuclei with elevated fluorescence intensity
# For screening, 250 cells in 5 uL/well were dispensed into black clear 1536-well plates (Aurora) using a solenoid-based dispenser. Following transfer of 23 nL compound or DMSO vehicle by a pin tool, the plates were incubated 48 hr at 37 C and 5% CO2. After addition of 1 uL/well Hoescht stain, the plates were incubated 40 min at 37 C, 5% CO2 and total intensity of fluorescent objects (nuclei) were enumerated by an Acumen Explorer Ex3 (TTP LabTech) fluorescence scanning plate imager (405 nm excitation, 500-530 nm emission).
# Keywords: NIH Roadmap, MLPCN, MLI, MLSMR, qHTS, NCGC, DNA replication, cancer
# Potency means the concentration at half of the fitted maximal effect.
row,Structure (SMILES),Potency
1,O=c1nc(NO)ccn1C1CCCO1 (centres undefined),inactive
2,CC1CCCCN1CC(=O)NCc1ccc2c(c1)OCO2 (centres undefined),inactive
3,CCC(=O)N1CCc2cc(S(=O)(=O)NC(C(=O)N3CCc4ccccc4C3)C(C)C)ccc21 (centres undefined),inactive
4,COc1ccc(NC(=O)CN(C)CC(=O)Nc2cccc(C(F)(F)F)c2)cc1,inactive
5,COc1cc(OC)cc(-c2c(-c3cccs3)c3cc(-c4ccc(OC)nc4)ccc3n2C)c1,inactive
6,CC(Sc1ccccc1F)C(=O)Nc1cccc(S(=O)(=O)N2CCOCC2)c1 (centres undefined),inactive
7,CC(/C=N/NC(=O)c1cc(-c2ccc3ccccc3c2)n[nH]1)=C\c1ccco1,7.31 µM (active)
8,Cc1ccc(S(=O)(=O)N(C)C)cc1NC(=O)C(C)OC(=O)c1ccc2ccccc2n1 (centres undefined),inactive
9,Nc1c(N(Cc2ccco2)C(=O)c2cccc(F)c2)c(=O)[nH]c(=O)n1Cc1ccccc1,inactive
10,CCOc1ccc(N2C(=O)CSC2=NC#N)cc1,inactive
11,CCCN(CC(=O)Nc1ccccc1C)C(=O)c1ccc2[nH]c3c(c2c1)CC(C)CC3 (centres undefined),1.3 µM (active)
12,COc1ccc(S(=O)(=O)N(C)C[C@H]2Oc3c(NC(=O)Nc4ccc5c(c4)OCO5)cccc3C(=O)N([C@H](C)CO)C[C@@H]2C)cc1,inactive
13,CNS(=O)(=O)c1cccc(C(=O)OCCCC(=O)c2ccccc2)c1,inactive
14,O=C(Cc1cccc2ccccc12)NCCC1=CCCCC1,inactive
15,CC(C)Cc1nnc(N)s1,inactive
16,Cc1cccc(N2O[C@H]3C=CC2CCCC3)n1,inactive
17,CC1Cc2ccccc2N1S(=O)(=O)c1cccc(C(=O)OCC(=O)N2CCOCC2)c1 (centres undefined),inactive
18,CCOc1ccc(N2C(=O)CC(N(CCc3ccc(OC)c(OC)c3)C(=S)Nc3ccccc3)C2=O)cc1 (centres undefined),23.1 µM (active)
19,O=C(O)c1ccc(Cn2c(=S)[nH]c3cc(Cl)ccc3c2=O)cc1,inactive
20,C=CCO/N=C(\C)c1c(O)c(C)c(-c2ccccc2)n(-c2ccccc2)c1=O,inactive
21,COC(OC)c1ccnc(SCc2ccccc2Cl)n1,inactive
22,COc1ccccc1N(CCOc1ccccc1)S(=O)(=O)c1ccccc1,inactive
23,CCOC(=O)CSc1ncc(-c2cccc(Cl)c2)cn1,inactive
24,Cc1ccc(NC(=O)c2sc3nc(N)c(C#N)cc3c2N)cc1,inactive
25,Cc1ccc(Cn2c(=N)c(S(=O)(=O)c3ccc(C)cc3)cc3c(=O)n4ccccc4nc32)cc1,5.8 µM (active)

row,Structure (SMILES),Potency
1,O=C(O)CC1=C(Nc2ccccc2)C(=O)N(c2ccccc2)C1c1ccc(Cl)cc1 (centres undefined),inactive
2,Cc1ccc(S(=O)(=O)N(C)CC(=O)NCC(c2ccc(F)cc2)N2CCOCC2)cc1 (centres undefined),inactive
3,COc1ccc2oc(N)nc2c1,inactive
4,Cc1ccnc(SCC(=O)Nc2cccc(S(=O)(=O)N3CCOCC3)c2)n1,inactive
5,CCOc1cccc(-n2nnnc2-c2ccc(OC)cc2)c1,6.51 µM (active)
6,COc1ccc(CCNC(=O)Cc2ccc(C)cc2)cc1OC,inactive
7,CCCCCCc1cc2cc(-c3nnc(-c4ccccc4)o3)c(=O)oc2cc1O,1.46 µM (active)
8,Cc1cc(C(=O)COc2ccccc2Cl)c(C)n1C1CC1,inactive
9,COc1cccc(C=CC(=O)C=CC=Cc2ccccc2)c1,16.4 µM (active)
10,Cn1c(N)cc(=O)n(C)c1=S,inactive
11,COc1ccc(C(=O)C(C)OC(=O)c2cccc(S(=O)(=O)Nc3c(C)n(C)n(-c4ccccc4)c3=O)c2)cc1 (centres undefined),inactive
12,Cn1c(CC(=O)NNC(=O)c2ccccc2F)nc2ccccc21,inactive
13,O=C(C1Cc2ccccc2CN1C(=O)c1ccco1)N1CCN(c2ccccc2)CC1 (centres undefined),inactive
14,O=C(NCc1ccc2c(c1)OCO2)c1cc([N+](=O)[O-])ccc1N1CCOCC1,5.8 µM (active)
15,Nc1cc(=O)n(Cc2ccccc2)c(=O)n1Cc1ccccc1,inactive
16,C/C(=N\NC(=O)c1cccnc1)c1ccc(-c2ccccc2)cc1,inactive
17,COc1ccc(OC)c(CN2CCN(C(=O)CNC(=O)c3cc(C)cc(C)c3)CC2)c1,inactive
18,CN(c1ccccc1)S(=O)(=O)c1ccc(Cl)c(C(=O)OCC(=O)NCc2ccco2)c1,inactive
19,CCCCc1ccc(NS(=O)(=O)c2cccc(C(=O)N3CCCN(C)CC3)c2)cc1,inactive
20,COC(=O)[C@@]1(C)[C@H]2C(=O)N(Cc3ccccc3)C(=O)[C@H]2[C@H]2CN=C(SCC3CC3)N21,inactive
21,Cc1c(C(=O)N2CCCc3ccccc32)sc2nc(-c3ccccc3)cn12,inactive
22,CCCn1c(C(C)Nc2nc(-c3ccc(C)cc3)cs2)nc2cc(Cl)c(N3CCCCC3)cc21 (centres undefined),inactive
23,COc1ccc(CCC(C)N2CCc3ccccc3C2)cc1 (centres undefined),inactive
24,OCC1(CCc2ccccc2)CCN(Cc2ccc3nsnc3c2)CC1,inactive
25,O=C(CC(Cc1ccccc1)C(=O)O)NCCc1ccc2c(c1)OCO2 (centres undefined),inactive

row,Structure (SMILES),Potency
1,NNc1nc2c(Cl)cccc2s1,16.4 µM (active)
2,CCCCNS(=O)(=O)CCNCc1ccccc1OC,inactive
3,COc1cnn(-c2ccc([N+](=O)[O-])cc2)c(=O)c1Cl,18.4 µM (active)
4,CCOC(=O)c1c(-c2ccccc2)oc2ccc(OCC(N)=O)cc12,inactive
5,Cc1cc(C(=O)COc2ccc(Br)cc2F)c(C)n1C1CC1,inactive
6,CC[C@]12c3[nH]c4cc(CCC(=O)N(C)C)ccc4c3CCN1C(=O)[C@@H](CC(=O)NCc1ccco1)C[C@@H]2C(=O)N1CCN(C(=O)c2ccco2)CC1,inactive
7,CC12CCCCC1=CC(=O)CC2 (centres undefined),inactive
8,CC1CCN(C(=S)NC(=O)c2ccccc2Br)CC1,inactive
9,COc1ccc(Cl)cc1NC(=O)CN(C)CC(=O)Nc1ccc2c(c1)OCO2,inactive
10,O=C(Nc1cc(C(F)(F)F)ccc1Cl)C(=O)N1CCCCC1,inactive
11,COc1cccc(NC(=O)COc2cccnc2[N+](=O)[O-])c1,inactive
12,O=C(Nc1ccc(Br)cn1)c1ccc([N+](=O)[O-])cc1Cl,inactive
13,CC1CCN(c2ccc(C(=O)NCc3ccc4c(c3)OCO4)cc2[N+](=O)[O-])CC1,inactive
14,CCN(CC)c1ccc(NC(=O)CN2C(=O)NC3(CCc4ccccc43)C2=O)cc1 (centres undefined),inactive
15,NC(=O)C1=C[C@@H](c2ccc3c(c2)OCO3)C[C@@H](OCCCCO)O1,inactive
16,CCSc1nsc(NC(=O)Nc2ccccc2OC)n1,inactive
17,C#CCOCCOCCOCCNc1nc(N2CCN(C(=O)Cn3cc(CCO)nn3)CC2)nc(N2CCN(C(=O)[C@H](CCCCN)n3cc(CCCC)nn3)CC2)n1,inactive
18,O=C(CSc1nc2ccccc2c(=O)n1Cc1ccc(F)cc1)NCC1CCCO1 (centres undefined),inactive
19,COc1ccc(C2CC(=O)Nc3cc(C)c(C)cc32)c(OC)c1OC (centres undefined),inactive
20,COc1ccc(/C(C)=N/NC(=O)CCC(=O)Nc2ccc(Cl)cc2Cl)c(OC)c1,inactive
21,CCOC(=O)C1CCN(c2ncnc3c2oc2ccc(Br)cc23)CC1,20.6 µM (active)
22,COc1ccc(Nc2oc(-c3ccccc3Cl)nc2C#N)cc1,2.59 µM (active)
23,CC1CCCCC1NC(=O)/C(C#N)=C/C=C/c1ccccc1[N+](=O)[O-] (centres undefined),2.91 µM (active)
24,COc1ccc(CNc2ncnc3ccccc23)cc1,inactive
25,CCCC1=Nc2cc(C(=O)NCc3ccco3)ccc2Sc2ccccc21,8.2 µM (active)

row,Structure (SMILES),Potency
1,CC(=O)Nc1ccc(-c2csc(NC=C3C(=O)OC(C)(C)OC3=O)n2)cc1,inactive
2,CC/C(=C(/c1ccccc1)c1ccc(OCC[N+](C)(C)C)cc1)c1ccccc1,inactive
3,CC(CC(=O)O)C(=O)c1ccc(Cl)c([N+](=O)[O-])c1 (centres undefined),inactive
4,CCN(C(=O)COC(=O)CCC(=O)c1cccs1)C1CCCCC1,inactive
5,O=C1c2ccccc2C(=O)N1CCC#Cc1ccc2cc(C3(O)CCCCC3)oc(=O)c2c1,inactive
6,Cc1cc(OCCCC(=O)Nc2cc(S(=O)(=O)N3CCOCC3)ccc2N2CCOCC2)ccc1Cl,inactive
7,CCCNC(=S)N1CCCC(c2nc3ccccc3[nH]2)C1 (centres undefined),inactive
8,C/C(=N\NC(=S)Nc1ccc(C)cc1)c1cc2ccccc2o1,13 µM (active)
9,Cc1ccc(C(=O)NCCNC(=O)c2ccccc2)cc1,inactive
10,CCn1c(/C=C/c2ccc([N+](=O)[O-])o2)nc2ccccc2c1=O,20.6 µM (active)
11,COC(=O)[C@]1(CC(C)C)N[C@H](c2ccc(SC3CCCCC3)cc2)[C@@H]2C(=O)N(C)C(=O)[C@@H]21,inactive
12,O=S(=O)(NCC1CN(S(=O)(=O)c2ccc3c(c2)OCCO3)C1)c1c(F)cccc1F,inactive
13,Cc1ccccc1NC(=O)CSC(=O)c1ccccc1,inactive
14,COc1ccccc1NC(=O)N(O)C1(C#N)CCCCC1,inactive
15,COc1ccc2oc(C(=O)NCc3ccco3)c(C)c2c1,inactive
16,CC(=O)N1CCc2c(sc(NC(=O)CCS(=O)(=O)c3ccc(C)cc3)c2C(N)=O)C1,3.26 µM (active)
17,O=C(CCN1CCc2ccccc2C(O)(c2ccccc2)C1)c1ccc2c(c1)OCCO2 (centres undefined),6.51 µM (active)
18,CCOC(=O)N(Cc1ccccc1)C1CC1,inactive
19,O=C(CN1CCc2ccccc2C1)Nc1cccc(S(=O)(=O)N2CCOCC2)c1,inactive
20,c1csc(-c2nc(-c3ccncc3)no2)c1,inactive
21,Cc1c(NC(=O)CN(C)CC(=O)Nc2ccc(F)c(F)c2F)c(=O)n(-c2ccccc2)n1C,inactive
22,COc1ccc(S(=O)(=O)N2CCOCC2)cc1NC(=O)c1ccc(OCC(C)C)c(OC)c1,inactive
23,CNC(=O)COC(=O)c1cc(-c2ccc(OC)cc2)nc2ccccc12,inactive
24,COc1ccc(Cc2nc3ccc(C(=O)NCC4CCOCC4)cc3o2)cc1OC,inactive
